Measurements published in article PMC5700166.

The sequences below were run against T1, GST-Dm-Relish (Drosophila melanogaster, UniProt Q94527 99-473) (assay: protein-binding microarray (PBM); PBM: ~300 nM protein, 6 mM HEPES pH 7.8, 80 mM KCl, 0.5 mM EDTA, 0.5 mM EGTA, 6% glycerol, 35 ng/ul poly-dIdC, 1% milk, 1 h, room temperature; Ap Aiptasia and Nv Nematostella (sea anemones) / Co Capsaspora / Aq Amphimedon (sponge) / Dm Drosophila / Hu human; RHD is the Rel homology domain; high values mean tight binding). Details: dsDNA, one strand shown.
T1 sequence: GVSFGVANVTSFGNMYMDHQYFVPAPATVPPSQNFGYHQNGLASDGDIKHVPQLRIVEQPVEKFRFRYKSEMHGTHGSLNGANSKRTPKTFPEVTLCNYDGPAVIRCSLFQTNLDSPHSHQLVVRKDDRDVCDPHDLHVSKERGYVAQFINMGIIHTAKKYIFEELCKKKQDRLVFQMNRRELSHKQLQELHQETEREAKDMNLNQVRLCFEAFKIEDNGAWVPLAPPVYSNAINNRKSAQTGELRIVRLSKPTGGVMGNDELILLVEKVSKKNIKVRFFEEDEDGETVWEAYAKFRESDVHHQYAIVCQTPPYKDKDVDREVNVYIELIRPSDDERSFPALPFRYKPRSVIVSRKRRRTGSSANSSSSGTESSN
Sequence “CCGATTAACATCAAGTAATTTTCTGATGTTAATCGGGTCTTGATTCGCTTGACGCTGCTG” has a binding signal of 1.86 z-score.
In the case of “CCGATTAACATCACGTATTTTCCTGATGTTAATCGGGTCTTGATTCGCTTGACGCTGCTG”, the binding signal is reported as 1.2 z-score.
“CCGATTAACATCACGGAATTCACTGATGTTAATCGGGTCTTGATTCGCTTGACGCTGCTG” showed a binding signal of 2.4 z-score.
“CCGATTAACATCACGTAAAATCCTGATGTTAATCGGGTCTTGATTCGCTTGACGCTGCTG” gave a binding signal of 1.05 z-score.
In the case of “CCGATTAACATCACTTAGTACGGTGATGTTAATCGGGTCTTGATTCGCTTGACGCTGCTG”, the binding signal is reported as 1.1 z-score.
Work on “CCGATTAACATCACAACGGAATGTGATGTTAATCGGGTCTTGATTCGCTTGACGCTGCTG” yielded a binding signal of 1.37 z-score.
“CCGATTAACATCAAGTACATTCCTGATGTTAATCGGGTCTTGATTCGCTTGACGCTGCTG” gave a binding signal of 2.21 z-score.
In the case of “CCGATTAACATCACAATACACGCTGATGTTAATCGGGTCTTGATTCGCTTGACGCTGCTG”, the binding signal is reported as 1.05 z-score.
“CCGATTAACATCACCGAATTTGGTGATGTTAATCGGGTCTTGATTCGCTTGACGCTGCTG” was tested, and the binding signal was 1.44 z-score.
Work on “CCGATTAACATCAGGAAAATACATGATGTTAATCGGGTCTTGATTCGCTTGACGCTGCTG” yielded a binding signal of 4.66 z-score.
“CCGATTAACATCAGTAAACTCCATGATGTTAATCGGGTCTTGATTCGCTTGACGCTGCTG” gave a binding signal of 1.1 z-score.
Work on “CCGATTAACATCACGGAAAATACTGATGTTAATCGGGTCTTGATTCGCTTGACGCTGCTG” yielded a binding signal of 1.21 z-score.
With “CCGATTAACATCACGTGAATTCCTGATGTTAATCGGGTCTTGATTCGCTTGACGCTGCTG” the binding signal was 2.84 z-score.
Work on “CCGATTAACATCAGGAAAATCACTGATGTTAATCGGGTCTTGATTCGCTTGACGCTGCTG” yielded a binding signal of 3.47 z-score.
“CCGATTAACATCAGGAATGTACATGATGTTAATCGGGTCTTGATTCGCTTGACGCTGCTG” was tested, and the binding signal was 4.12 z-score.
With “CCGATTAACATCACAAAATTCCATGATGTTAATCGGGTCTTGATTCGCTTGACGCTGCTG” the binding signal was 1.67 z-score.
With “CCGATTAACATCACGTGTTTTCCTGATGTTAATCGGGTCTTGATTCGCTTGACGCTGCTG” the binding signal was 1.04 z-score.
With “CCGATTAACATCAGCATCCACGGTGATGTTAATCGGGTCTTGATTCGCTTGACGCTGCTG” the binding signal was 1.01 z-score.
Sequence “CCGATTAACATCAGGAATTTATATGATGTTAATCGGGTCTTGATTCGCTTGACGCTGCTG” has a binding signal of 1 z-score.
In the case of “CCGATTAACATCAGAATTTCCTATGATGTTAATCGGGTCTTGATTCGCTTGACGCTGCTG”, the binding signal is reported as 1.23 z-score.
“CCGATTAACATCAGGAAAATTACTGATGTTAATCGGGTCTTGATTCGCTTGACGCTGCTG” gave a binding signal of 1.67 z-score.
Sequence “CCGATTAACATCAAGTTTTTTCCTGATGTTAATCGGGTCTTGATTCGCTTGACGCTGCTG” has a binding signal of 1.98 z-score.
Work on “CCGATTAACATCAGGAAATCACATGATGTTAATCGGGTCTTGATTCGCTTGACGCTGCTG” yielded a binding signal of 7.1 z-score.
“CCGATTAACATCATGTGGTTCTCTGATGTTAATCGGGTCTTGATTCGCTTGACGCTGCTG” was tested, and the binding signal was 1.1 z-score.
“CCGATTAACATCAAAATTCCAGGTGATGTTAATCGGGTCTTGATTCGCTTGACGCTGCTG” was tested, and the binding signal was 1.13 z-score.
“CCGATTAACATCAGTGAACCACATGATGTTAATCGGGTCTTGATTCGCTTGACGCTGCTG” showed a binding signal of 5.69 z-score.
With “CCGATTAACATCAAGTGATTTCCTGATGTTAATCGGGTCTTGATTCGCTTGACGCTGCTG” the binding signal was 4.18 z-score.
“CCGATTAACATCACAGAAAATCCTGATGTTAATCGGGTCTTGATTCGCTTGACGCTGCTG” showed a binding signal of 1.19 z-score.
With “CCGATTAACATCAAAAAAATTACTGATGTTAATCGGGTCTTGATTCGCTTGACGCTGCTG” the binding signal was 3.61 z-score.
In the case of “CCGATTAACATCAATGGATTTCCTGATGTTAATCGGGTCTTGATTCGCTTGACGCTGCTG”, the binding signal is reported as 1.12 z-score.
“CCGATTAACATCAGGAATTCACATGATGTTAATCGGGTCTTGATTCGCTTGACGCTGCTG” was tested, and the binding signal was 5.7 z-score.
With “CCGATTAACATCACGTGGATTCCTGATGTTAATCGGGTCTTGATTCGCTTGACGCTGCTG” the binding signal was 1.66 z-score.
“CCGATTAACATCACTATTGTACATGATGTTAATCGGGTCTTGATTCGCTTGACGCTGCTG” gave a binding signal of 1.29 z-score.
For “CCGATTAACATCAGTAGTTTCCATGATGTTAATCGGGTCTTGATTCGCTTGACGCTGCTG”, the binding signal was 1.79 z-score.
Work on “CCGATTAACATCACCCGAGTGCGTGATGTTAATCGGGTCTTGATTCGCTTGACGCTGCTG” yielded a binding signal of 1.01 z-score.
“CCGATTAACATCAAGGAAAATACTGATGTTAATCGGGTCTTGATTCGCTTGACGCTGCTG” gave a binding signal of 1.2 z-score.
Sequence “CCGATTAACATCACCTCTCGCGCTGATGTTAATCGGGTCTTGATTCGCTTGACGCTGCTG” has a binding signal of 1.25 z-score.
Work on “CCGATTAACATCAGTAATTTACATGATGTTAATCGGGTCTTGATTCGCTTGACGCTGCTG” yielded a binding signal of 6.73 z-score.
Sequence “CCGATTAACATCAAAATTCCATGTGATGTTAATCGGGTCTTGATTCGCTTGACGCTGCTG” has a binding signal of 1.36 z-score.
